PubChem BioAssay (Tox21)
Inconclusive results are not listed. Calls of active or inactive are those of the source. Unless noted, calls follow the shape of the full dose curve.

Legend:
[1] = qHTS assay to identify small molecule antagonists of the sonic hedgehog signaling (Shh) pathway (AID 1259369); also: nearly all actives have a fitted effect of over 45% in size; also: potency is read from the fitted curve at half-maximal effect
In short: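 Stable Gli1-Luc reporter NIH/3T3 clone; quantitative HTS in stimulated mode with conditioned medium. Luminescence measured after 24hr compound treatment at 37 C.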

[2] = qHTS assay to identify small molecule agonists of the androgen receptor (AR) signaling pathway in the presence of an antagonist - cell viability counter screen (AID 1259379; active = well fitted curve in the direction sought with a large enough effect in the repeat runs; an effect the other way counts as inactive or inconclusive;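 also: MDA-kb2 human breast cancer cells carrying an MMTV luciferase reporter; series mostly up to about 92 µM; nearly all actives have a fitted effect of over 25% in size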)
In short: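 Nilutamide-containing (3.0uM final) MDA-kb2 cultures, 3,000 cells/well, were treated with compounds across 15 concentrations. After 16 hr at 37C with no CO2, cell viability was determined by CellTiter-Fluor fluorescence in the luciferase assay wells.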

[3] = qHTS assay to identify small molecule agonists of the estrogen receptor beta (ER-beta) signaling pathway - cell viability counter screen (AID 1259380; active = well fitted curve in the direction sought with a large enough effect in the repeat runs; an effect the other way counts as inactive or inconclusive; also: nearly all actives have a fitted effect of over 30% in size; also: potency is read from the fitted curve at half-maximal effect)
In short: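 Steps: plate ER-beta-UAS-bla HEK293T cells, rest 6 hr; add compounds in DMSO; incubate 16 hr at 37C, 5% CO2; add FRET substrate 2 hr; add CellTiter-Glo, wait 30 min at room temperature; read luminescence.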

[4] = qHTS assay to identify small molecule antagonists of the estrogen receptor beta (ER-beta) signaling pathway - cell viability counter screen (AID 1259382; active = well fitted curve in the direction sought with a large enough effect in the repeat runs; an effect the other way counts as inactive or inconclusive;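 also: HEK293T cells carrying ER-beta-UAS-bla reporter stimulated with estradiol; series mostly up to about 92 µM; nearly all actives have a fitted effect of over 55% in size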)
In short: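 Viability is scored by CellTiter-Glo luminescence (30 min, room temperature) in ER-beta-UAS-bla HEK293T wells already read for reporter fluorescence. Compound exposure lasts 16 hr at 37C alongside 1nM 17-beta-estradiol in charcoal-stripped serum medium.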

[5] = biological target: Estrogen receptor (Homo sapiens) (UniProt P03372); assay: qHTS assay to identify small molecule agonists of the estrogen receptor alpha (ER-alpha) signaling pathway in the presence of an antagonist (AID 1259383); also: nearly all actives have a fitted effect of over 15% in size; also: potency is read from the fitted curve at half-maximal effect; as to activation: top concentration of the series differs between compounds
Estrogen receptor (Homo sapiens), sequence (P03372 whole entry, looked up): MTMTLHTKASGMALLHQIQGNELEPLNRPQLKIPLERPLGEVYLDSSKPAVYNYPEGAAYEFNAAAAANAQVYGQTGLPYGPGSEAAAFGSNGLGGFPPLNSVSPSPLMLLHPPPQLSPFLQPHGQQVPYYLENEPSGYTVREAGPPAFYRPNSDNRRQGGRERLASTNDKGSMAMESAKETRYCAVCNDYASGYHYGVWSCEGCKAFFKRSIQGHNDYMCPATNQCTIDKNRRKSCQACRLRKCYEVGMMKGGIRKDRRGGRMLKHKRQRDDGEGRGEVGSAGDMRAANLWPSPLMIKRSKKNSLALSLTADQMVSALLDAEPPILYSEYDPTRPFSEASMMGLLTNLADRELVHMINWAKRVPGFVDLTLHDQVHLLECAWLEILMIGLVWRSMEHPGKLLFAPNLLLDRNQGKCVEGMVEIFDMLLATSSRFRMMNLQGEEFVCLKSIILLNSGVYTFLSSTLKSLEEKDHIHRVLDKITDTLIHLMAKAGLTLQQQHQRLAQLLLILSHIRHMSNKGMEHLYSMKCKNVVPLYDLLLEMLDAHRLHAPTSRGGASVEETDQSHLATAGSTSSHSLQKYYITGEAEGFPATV
In short: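 Readout was ERE-driven luciferase luminescence in VM7Luc4E2 cells, which express full-length ER-alpha endogenously. Compounds were tested at 15 concentrations for 22hr alongside 10.0nM ICI-182,780 (final concentration).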

[6] = qHTS assay to identify small molecule agonists or antagonists of the thyroid stimulating hormone receptor (TSHR) signaling pathway - wild type cell line counter screen (AID 1259384)
In short: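 Wild-type Hek293 cells, 800/well, 18 h at 37C, then compound with Ro20-1724 for 30 min RT. cAMP by HTRF (cAMP-d2/anti-cAMP cryptate), 1 h RT, fluorescence read. 15 concentrations, triplicates.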

[7] = biological target: Thyrotropin receptor (Homo sapiens) (UniProt P16473); assay: qHTS assay to identify small molecule antagonists of the thyroid stimulating hormone receptor (TSHR) signaling pathway (AID 1259385); also: nearly all actives have a fitted effect of over 20% in size
Thyrotropin receptor (Homo sapiens), sequence (P16473 whole entry, looked up): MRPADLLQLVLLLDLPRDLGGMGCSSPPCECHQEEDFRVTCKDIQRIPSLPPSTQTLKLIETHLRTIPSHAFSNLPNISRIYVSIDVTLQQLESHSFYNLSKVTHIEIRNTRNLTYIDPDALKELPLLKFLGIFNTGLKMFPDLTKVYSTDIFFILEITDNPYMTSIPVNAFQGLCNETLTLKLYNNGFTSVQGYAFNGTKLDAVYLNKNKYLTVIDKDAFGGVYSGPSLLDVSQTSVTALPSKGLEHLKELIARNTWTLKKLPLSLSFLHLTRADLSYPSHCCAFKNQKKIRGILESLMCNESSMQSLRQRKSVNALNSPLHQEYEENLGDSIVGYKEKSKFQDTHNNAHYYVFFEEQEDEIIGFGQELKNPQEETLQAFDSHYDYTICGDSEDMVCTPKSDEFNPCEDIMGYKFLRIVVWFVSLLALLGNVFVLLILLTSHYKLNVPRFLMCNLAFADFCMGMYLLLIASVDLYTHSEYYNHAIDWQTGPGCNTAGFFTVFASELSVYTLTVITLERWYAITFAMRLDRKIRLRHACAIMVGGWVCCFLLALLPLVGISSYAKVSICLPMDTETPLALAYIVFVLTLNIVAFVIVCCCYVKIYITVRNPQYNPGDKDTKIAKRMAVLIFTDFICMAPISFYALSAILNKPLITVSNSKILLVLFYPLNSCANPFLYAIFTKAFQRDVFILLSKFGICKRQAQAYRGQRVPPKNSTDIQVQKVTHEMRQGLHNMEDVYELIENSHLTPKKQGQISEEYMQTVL
In short: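 TSHR-HEK293 cells (800/well) plated 18 h, then compounds with Ro20-1724 and TSH at 1.5 ng/mL final, 30 min at room temperature. cAMP quantified by HTRF (cAMP-d2/anti-cAMP-cryptate, 1 h); 15 concentrations in triplicate.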

[8] = qHTS assay to identify small molecule agonists of the estrogen receptor alpha (ER-alpha) signaling pathway in the presence of an antagonist - cell viability counter screen (AID 1259386; active = well fitted curve in the direction sought with a large enough effect in the repeat runs; an effect the other way counts as inactive or inconclusive;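 also: series mostly up to about 92 µM; cells exposed to compounds for 22 h at 37 °C before the viability read; nearly all actives have a fitted effect of over 30% in size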)
In short: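 In this counter screen, compound effects on VM7Luc4E2 viability were tested in the presence of the antagonist ICI-182,780 at 10.0nM final. Compounds were dosed at 15 concentrations, exposure lasted 22hr, and the CellTiter-Fluor signal was read.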

[9] = biological target: Progesterone receptor (Homo sapiens) (UniProt P06401); assay: qHTS assay to identify small molecule agonists of the progesterone receptor (PR) signaling pathway (AID 1346784); also: nearly all actives have a fitted effect of over 30% in size
Progesterone receptor (Homo sapiens), sequence (P06401 whole entry, looked up): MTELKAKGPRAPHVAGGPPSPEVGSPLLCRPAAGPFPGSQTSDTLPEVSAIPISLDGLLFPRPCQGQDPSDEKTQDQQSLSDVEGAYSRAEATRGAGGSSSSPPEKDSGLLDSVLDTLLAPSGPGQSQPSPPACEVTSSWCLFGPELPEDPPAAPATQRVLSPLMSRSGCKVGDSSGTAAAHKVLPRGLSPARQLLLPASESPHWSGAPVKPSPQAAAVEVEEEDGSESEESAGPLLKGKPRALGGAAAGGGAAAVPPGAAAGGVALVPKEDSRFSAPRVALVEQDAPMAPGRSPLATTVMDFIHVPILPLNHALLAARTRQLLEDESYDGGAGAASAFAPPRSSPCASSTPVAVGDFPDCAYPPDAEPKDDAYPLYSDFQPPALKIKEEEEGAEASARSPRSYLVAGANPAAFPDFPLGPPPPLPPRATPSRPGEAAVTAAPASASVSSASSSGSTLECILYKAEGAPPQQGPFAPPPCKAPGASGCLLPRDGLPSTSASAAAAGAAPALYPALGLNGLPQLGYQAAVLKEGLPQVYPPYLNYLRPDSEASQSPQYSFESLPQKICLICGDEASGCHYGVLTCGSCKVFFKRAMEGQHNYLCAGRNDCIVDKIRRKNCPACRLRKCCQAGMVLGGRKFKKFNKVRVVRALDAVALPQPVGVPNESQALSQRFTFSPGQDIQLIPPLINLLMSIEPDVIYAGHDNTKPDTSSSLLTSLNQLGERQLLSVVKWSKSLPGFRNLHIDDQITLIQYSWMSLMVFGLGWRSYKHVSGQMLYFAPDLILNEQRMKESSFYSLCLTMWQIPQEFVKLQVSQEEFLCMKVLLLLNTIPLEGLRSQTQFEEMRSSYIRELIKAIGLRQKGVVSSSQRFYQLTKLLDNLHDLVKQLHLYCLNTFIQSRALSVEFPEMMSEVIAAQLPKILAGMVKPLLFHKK
In short: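 PR-UAS-bla HEK 293T cells carrying a UAS-driven beta-lactamase reporter were seeded in medium with 2% charcoal-stripped FBS, preincubated 6 hr at 37C, then exposed to compounds in DMSO for 16 hr; agonism was read by LiveBLAzer B/G FRET fluorescence.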

[10] = biological target: Progesterone receptor (Homo sapiens) (UniProt P06401); assay: qHTS assay to identify small molecule antagonists of the progesterone receptor (PR) signaling pathway (AID 1346795; active = well fitted inhibition curve with a large enough effect in the signal ratio in the repeat runs, not every such curve was filed as active; the % refers to the signal ratio; also: potency is read from the fitted curve at half-maximal effect)
In short: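 PR-UAS-bla HEK293T cells carrying a UAS-driven beta-lactamase reporter were plated in medium with 2% charcoal-stripped FBS and rested 6 hr at 37C. Compounds were added with 1 nM R5020 (final) for 16 hr, then FRET substrate loaded 2 hr at room temperature.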

[11] = qHTS assay to identify small molecule antagonists of the progesterone receptor (PR) signaling pathway - cell viability counter screen (AID 1346798; active = well fitted curve in the direction sought with a large enough effect in the repeat runs; an effect the other way counts as inactive or inconclusive; also: nearly all actives have a fitted effect of over 50% in size; also: potency is read from the fitted curve at half-maximal effect; as to activity change, negative = cytotoxicity: series mostly up to about 92 µM)
In short: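 PR-UAS-bla HEK293T cells in medium with 2% charcoal-stripped FBS were treated with compounds plus R5020 for 16 hr at 37C. Cell viability was then read by CellTiter-Glo luminescence after 30 min at room temperature in the same wells.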

[12] = qHTS assay to identify small molecule agonists of the progesterone receptor (PR) signaling pathway - cell viability counter screen (AID 1346799); also: nearly all actives have a fitted effect of over 45% in size
In short: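 PR-UAS-bla HEK293T cells, 3,000 per well in medium with 2% charcoal-stripped FBS, were preincubated 6 hr at 37C, then exposed to compounds for 16 hr; viability was read as CellTiter-Glo luminescence after 30 min at room temperature.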

[13] = qHTS assay to identify small molecule antagonists of the TGF-beta/Smad signaling pathway - cell viability counter screen (AID 1346824; active = well fitted curve in the direction sought with a large enough effect in the repeat runs; an effect the other way counts as inactive or inconclusive; also: nearly all actives have a fitted effect of over 50% in size)
In short: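 SBE-bla HEK 293T cells, incubated overnight, then compound plus 0.25 ng/mL TGF-beta1 (stock added) for 5 hr at 37 C. Viability was read in the same wells by CellTiter-Glo luminescence after 30 min at room temperature.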

[14] = qHTS assay to identify small molecule agonists of the TGF-beta/Smad signaling pathway - cell viability counter screen (AID 1346829; active = well fitted curve in the direction sought with a large enough effect in the repeat runs; an effect the other way counts as inactive or inconclusive; also: top concentration of the series differs between compounds; nearly all actives have a fitted effect of over 45% in size)
In short: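 HEK 293T SBE-bla line, 5 hr compound exposure at 37 C, multiplexed CellTiter-Glo viability read by luminescence.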

[15] = qHTS assay to identify small molecule agonists of the TGF-beta/Smad signaling pathway (AID 1346859; active = well fitted activation curve with a large enough effect in the signal ratio in the repeat runs, not every such curve was filed as active; the % refers to the signal ratio; also: series mostly up to about 77 µM)
In short: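 HEK 293T cells stably carrying a beta-lactamase reporter driven by the Smad binding element were seeded overnight, exposed to DMSO-dissolved compounds for 5 hr at 37 C, 5% CO2, then loaded with FRET substrate for 2 hr at room temperature.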

[16] = biological target: Androgen receptor (Homo sapiens) (UniProt P10275); assay: qHTS assay to identify small molecule agonists of the androgen receptor (AR) signaling pathway in the presence of an antagonist (AID 1259381); also: nearly all actives have a fitted effect of over 15% in size
Androgen receptor (Homo sapiens), sequence (P10275 whole entry, looked up): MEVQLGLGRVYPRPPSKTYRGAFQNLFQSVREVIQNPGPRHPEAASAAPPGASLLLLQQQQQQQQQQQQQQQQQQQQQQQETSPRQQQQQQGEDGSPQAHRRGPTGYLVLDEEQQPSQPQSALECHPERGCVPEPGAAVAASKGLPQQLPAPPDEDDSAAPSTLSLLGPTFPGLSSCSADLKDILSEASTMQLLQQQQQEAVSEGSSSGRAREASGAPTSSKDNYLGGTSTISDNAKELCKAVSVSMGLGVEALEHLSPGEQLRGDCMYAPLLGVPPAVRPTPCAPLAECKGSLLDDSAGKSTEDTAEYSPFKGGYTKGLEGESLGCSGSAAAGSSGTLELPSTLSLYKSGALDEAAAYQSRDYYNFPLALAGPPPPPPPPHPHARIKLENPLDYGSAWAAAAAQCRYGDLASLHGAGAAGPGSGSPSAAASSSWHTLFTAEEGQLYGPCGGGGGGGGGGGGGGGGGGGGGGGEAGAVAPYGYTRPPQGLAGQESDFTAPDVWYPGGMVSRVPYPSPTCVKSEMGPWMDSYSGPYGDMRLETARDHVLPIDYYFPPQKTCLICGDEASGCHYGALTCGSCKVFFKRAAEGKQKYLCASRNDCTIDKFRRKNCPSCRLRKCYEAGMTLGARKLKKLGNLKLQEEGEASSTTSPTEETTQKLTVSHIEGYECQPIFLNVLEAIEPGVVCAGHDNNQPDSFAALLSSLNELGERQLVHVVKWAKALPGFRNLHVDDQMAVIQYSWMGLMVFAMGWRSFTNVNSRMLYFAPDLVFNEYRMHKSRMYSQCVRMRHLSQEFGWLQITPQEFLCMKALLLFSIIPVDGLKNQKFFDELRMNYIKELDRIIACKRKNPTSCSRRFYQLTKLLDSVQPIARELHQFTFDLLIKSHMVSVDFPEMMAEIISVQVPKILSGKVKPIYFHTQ
In short: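 Reporter-gene luminescence from MDA-kb2 cells exposed 16hr at 37C (0% CO2) to 15-point compound titrations with 3.0uM final nilutamide as AR antagonist.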

[17] = biological target: Thyrotropin-releasing hormone receptor (Homo sapiens) (UniProt P34981); assay: qHTS assay to identify small molecule antagonists of the thyrotropin-releasing hormone receptor (TRHR) signaling pathway (AID 1346877; active = well fitted inhibition curve with a large enough effect in the repeat runs, not every such curve was filed as active; also: series mostly up to about 51 µM)
Thyrotropin-releasing hormone receptor (Homo sapiens), sequence (P34981 whole entry, looked up): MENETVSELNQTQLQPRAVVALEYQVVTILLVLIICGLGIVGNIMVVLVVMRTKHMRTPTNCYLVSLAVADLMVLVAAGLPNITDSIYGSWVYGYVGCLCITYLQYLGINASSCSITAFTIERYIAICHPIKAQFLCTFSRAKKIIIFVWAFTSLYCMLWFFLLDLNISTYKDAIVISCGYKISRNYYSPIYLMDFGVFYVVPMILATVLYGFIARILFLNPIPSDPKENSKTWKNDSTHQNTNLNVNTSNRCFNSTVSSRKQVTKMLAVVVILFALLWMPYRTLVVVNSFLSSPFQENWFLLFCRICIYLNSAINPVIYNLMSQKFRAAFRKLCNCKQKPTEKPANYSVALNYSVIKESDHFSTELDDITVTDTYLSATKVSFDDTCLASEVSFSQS
In short: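 Kinetic fluorescence (3 min, 1 s resolution) following stimulation with TRH at 1 nM final; HEK293 cells bearing human TRHR; 5 min compound preincubation at RT; concentration-response over 15 points, triplicates.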

[18] = biological target: Thyrotropin-releasing hormone receptor (Homo sapiens) (UniProt P34981); assay: qHTS assay to identify small molecule agonists of the thyrotropin-releasing hormone receptor (TRHR) signaling pathway (AID 1346891); also: series mostly up to about 58 µM
In short: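 TRHR-expressing HEK293 cells were plated 18 h at 37 °C/5% CO2, loaded with calcium dye 2 h at 37 °C, then given compound in DMSO; fluorescence was read kinetically for 3 min at 1 s intervals.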
% is scaled to controls: 0 for no effect and ±100 for the full control effect.

CC1CCC(=O)C1=O (configuration not stated)
inactive: Potency [1] | Potency [2] | Potency [3] | Potency [4] | Potency [5] | Potency [6] | Potency [7] | Potency [8] | Potency [9] | Potency [10] | Potency [11] | Potency [12] | Potency [13] | outcome [14] | Potency [15]

COc1ccc(-c2nc3ccc(C4=NNC(=O)CC4C)cc3[nH]2)cc1 (configuration not stated)
active: Potency [1] 8.41 µM
inactive: Potency [2] | Potency [3] | Potency [16] | Potency [4] | Potency [5] | Potency [6] | Potency [8] | Potency [9] | Potency [13] | outcome [14] | Potency [15] | outcome [17] | Potency [18]

C/C(=C(\CCOP(=O)(O)O)SC(=O)c1ccccc1)N(C=O)Cc1cnc(C)nc1N
inactive: activity change, negative = inhibition [1] 1.8% [at 8.39 µM] | activity change, negative = cytotoxicity [2] 1.6% [at 8.39 µM] | activity change, negative = cytotoxicity [3] 7.29% [at 8.39 µM] | activation [16] -1.54% [at 8.39 µM] | activity change, negative = cytotoxicity [4] 2.09% [at 8.39 µM] | activation [5] 0.094% [at 8.39 µM] | cAMP activity change [6] -0.23% [at 8.39 µM, hits give high values] | activity change, negative = inhibition [7] -1.28% [at 8.39 µM] | activity change, negative = cytotoxicity [8] 1.33% [at 8.39 µM] | activation [9] -0.857% [at 8.39 µM] | activity change, negative = inhibition [10] 5.03% [at 8.39 µM] | activity change, negative = cytotoxicity [11] 9.64% [at 8.39 µM] | activity change, negative = cytotoxicity [12] -10.4% [at 8.39 µM] | viability change, negative = cytotoxic [13] 4.01% [at 6.97 µM] | activity change, negative = cytotoxicity [14] 0.402% [at 6.97 µM] | activation [15] 2.27% [at 6.97 µM] | activity, negative = inhibition [17] -3.24% [at 4.65 µM] | activation [18] -0.266% [at 5.23 µM]

COC(C)OC
inactive: Potency [1] | Potency [2] | Potency [3] | Potency [4] | Potency [5] | Potency [6] | Potency [7] | Potency [8] | Potency [9] | Potency [10] | Potency [11] | Potency [12] | Potency [13] | outcome [14] | Potency [15] | outcome [17] | Potency [18]

O=S(c1cc(Cl)cc(Cl)c1O)c1cc(Cl)cc(Cl)c1O
inactive: Potency [2] | Potency [16] | Potency [5] | Potency [6] | Potency [7] | Potency [8] | Potency [9] | Potency [12] | Potency [13] | outcome [14] | outcome [17] | Potency [18]
active: Potency [1] 21.1 µM | Potency [3] 29.8 µM

CCCC(=O)Nc1ccc(O)c(C(C)=O)c1
inactive: Potency [1] | Potency [2] | Potency [3] | Potency [4] | Potency [5] | Potency [6] | Potency [7] | Potency [8] | Potency [9] | Potency [11] | Potency [12] | Potency [13] | outcome [14] | outcome [17] | Potency [18]

CN(C)c1ccc(C(c2ccccc2)c2ccc(N(C)C)cc2)cc1
inactive: Potency [2] | Potency [16] | Potency [6] | Potency [7] | Potency [8] | Potency [9] | Potency [11] | Potency [12] | Potency [13] | outcome [14] | outcome [17] | Potency [18]
active: Potency [1] 3.06 µM | Potency [3] 17.2 µM | Potency [10] 13.7 µM

ClCCOCCOCCCl
inactive: Potency [1] | Potency [2] | Potency [3] | Potency [4] | Potency [5] | Potency [6] | Potency [7] | Potency [8] | Potency [11] | Potency [12] | Potency [13] | outcome [14] | Potency [15] | outcome [17] | Potency [18]

C/C=C(/C(=C/C)c1ccc(OC(C)=O)cc1)c1ccc(OC(C)=O)cc1
active: Potency [1] 29.8 µM | Potency [5] 0.0133 µM | Potency [10] 8.41 µM
inactive: Potency [2] | Potency [3] | Potency [4] | Potency [6] | Potency [7] | Potency [8] | Potency [9] | Potency [11] | Potency [13] | outcome [14] | Potency [15] | outcome [17] | Potency [18]

Nc1cccc(S(=O)(=O)c2cccc(N)c2)c1
inactive: Potency [1] | Potency [2] | Potency [3] | Potency [4] | Potency [5] | Potency [6] | Potency [7] | Potency [8] | Potency [9] | Potency [11] | Potency [12] | Potency [13] | outcome [14] | Potency [15] | outcome [17] | Potency [18]

NS(=O)(=O)c1ccc(N2CCCCS2(=O)=O)cc1
inactive: Potency [1] | Potency [2] | Potency [3] | Potency [16] | Potency [4] | Potency [5] | Potency [6] | Potency [7] | Potency [8] | Potency [9] | Potency [10] | Potency [11] | Potency [12] | Potency [13] | outcome [14] | Potency [15] | outcome [17] | Potency [18]

CC(=O)OC[C@H]1O[C@@H](n2ncc(=O)[nH]c2=O)[C@H](OC(C)=O)[C@@H]1OC(C)=O
inactive: Potency [1] | Potency [2] | Potency [16] | Potency [5] | Potency [6] | Potency [7] | Potency [8] | Potency [9] | outcome [14] | Potency [15] | outcome [17] | Potency [18]
active: Potency [3] 1.33 µM | Potency [11] 2.37 µM

N=c1ccn2c(n1)O[C@H]1[C@H](O)[C@@H](CO)O[C@H]12
inactive: Potency [1] | Potency [2] | Potency [3] | Potency [4] | Potency [5] | Potency [6] | Potency [7] | Potency [8] | Potency [9] | Potency [10] | Potency [11] | Potency [12] | Potency [13] | outcome [14] | Potency [15]
